Among the data in PubChem BioAssay (EPA / NIEHS) are outcome and AC50 values, retold here.

Each structure is given as a SMILES string. Records with an inconclusive call do not appear. The source holds several records for some structures; these can differ, active in one and inactive in another. Activity calls are given as the source filed them. Rule for the calls, unless noted: active = hit-call score of the fitted dose curve at least 0.9, where 1 is the maximum; inactive = score below 0.9.

Read-out in experiment [1]: Intercellular Adhesion Molecule 1 (ICAM1), ICAM1 (gene 3383)
The experiment can be described thus: BSK_3C_ICAM1: BioMAP Diversity Plus: 3C Assay for Intercellular Adhesion Molecule 1 (ICAM1) Biomarker Activity (AID 2283003). Conditions: primary human endothelial cells (HUVEC); actives raise or lower the signal. In a few lines:
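Primary human umbilical vein endothelial cells in the BioMAP 3C system were exposed to chemicals for 24 h, then ICAM-1 was quantified by ELISA. Activity was fitted bidirectionally against the DMSO negative control baseline.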

Experiment [2] addresses human Retinoic Acid Receptor beta (RARb), RARB (gene 5915) (UniProt P10826). The experiment is described as follows: ATG_RARb_TRANS: Attagene TRANS-FACTORIAL HepG2 Assay for human Retinoic Acid Receptor beta (AID 2283004; active = hit-call score of the fitted dose curve at least 0.9, where 1 is the maximum). In a few lines: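 Induction of reporter mRNA from a chimeric RARb-Gal4 construct was measured by RT-PCR, FAM labelling, HpaI digestion and capillary electrophoresis. Measurements followed 24 h compound treatment of transiently transfected human HepG2 liver cells, with DMSO as baseline.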

Experiment [3] can be described thus: BSK_3C_Proliferation: Cell Proliferation Assessment in the BioMAP Diversity Plus: 3C Assay (AID 2283006).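 For AC50: potency may reflect either rise or fall in cell number versus DMSO.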 Conditions: primary human endothelial cells (HUVEC). Put shortly: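 Human umbilical vein endothelial cells were grown sub-confluent and exposed to chemical for 48 h, then fixed with 10% TCA and stained with 0.1% sulforhodamine B; absorbance at 560 nm gave relative cell number, fitted bidirectionally against DMSO baseline.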

Experiment [4] addresses human RAR-related Orphan Receptor gamma (RORg), RORC (gene 6097) (UniProt P51449). The experiment is described as follows: ATG_RORg_TRANS: Attagene TRANS-FACTORIAL HepG2 Assay for human RAR-related Orphan Receptor gamma (RORg) (AID 2283011; active = hit-call score of the fitted dose curve at least 0.9, where 1 is the maximum). In a few lines: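 Reporter transcripts from a transfected RORg-GAL4 chimera in HepG2 cells were quantified 24 h after dosing by RT-PCR, 6-FAM labelling, HpaI digestion and capillary electrophoresis; increases over DMSO baseline were fitted.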

Experiment [5] has as its target human Retinoid X Receptor beta (RXRb), RXRB (gene 6257) (UniProt P28702). The experiment is described as follows: ATG_RXRb_TRANS: Attagene TRANS-FACTORIAL HepG2 Assay for human Retinoid X Receptor beta (RXRb) (AID 2283013; active = hit-call score of the fitted dose curve at least 0.9, where 1 is the maximum). In a few lines:
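HepG2 cells transiently transfected with multiplexed reporter units driven by GAL4-UAS and exogenous chimeric NR-Gal4 proteins; treated 24 h. Reporter mRNA measured by RT-PCR, 6-FAM labelling and capillary electrophoresis; gain-of-signal fitted versus DMSO baseline.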

Experiment [6] addresses human Thyroid Receptor alpha (THRa1), THRA (gene 7067) (UniProt P10827). The experiment can be described thus: ATG_THRa1_TRANS: Attagene TRANS-FACTORIAL HepG2 Assay for human Thyroid Receptor alpha (THRa1) (AID 2283014; active = hit-call score of the fitted dose curve at least 0.9, where 1 is the maximum). Put shortly: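 Transcripts from GAL4-UAS-driven reporters, measured after 24 h compound exposure by RT-PCR plus capillary electrophoresis of 6-FAM-labeled fragments, were fitted for gain of signal relative to DMSO. Cells: transiently transfected HepG2 expressing NR-Gal4 chimeras.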

Read-out in experiment [7]: E-selectin (Homo sapiens) (UniProt P16581)
The experiment is described as follows: BSK_3C_Eselectin: BioMAP Diversity Plus: 3C Assay for Eselectin Biomarker Activity (AID 2283015).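 For outcome: cell surface E-selectin protein quantified by ELISA 24 h after dosing.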 Conditions: primary human endothelial cells (HUVEC); actives raise or lower the signal. In a few lines: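 E-selectin ELISA readout, fitted bidirectionally relative to DMSO, taken 24 h post-dosing in HUVEC cultures of the 3C system. Overt cytotoxicity tracked with sulforhodamine B staining of parallel wells.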

Read-out in experiment [8]: Interleukin-1 alpha (IL1a), IL1A (gene 3552)
The experiment is described as follows: BSK_BE3C_IL1a: BioMAP Diversity Plus: BE3C Assay for Interleukin-1 alpha (IL1a) Biomarker Activity (AID 2283016). Conditions: primary human bronchial epithelial cells; actives raise or lower the signal. Put shortly:
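Human primary bronchial epithelial cells (BE3C system) were dosed with compound and IL-1a measured by ELISA 24 h later. Activity was fitted bidirectionally against DMSO baseline; cytotoxicity was tracked in parallel cultures by SRB total-protein staining.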

Read-out in experiment [9]: Monocyte Chemoattractant Protein-1 (MCP1), CCL2 (gene 6347)
The experiment can be described thus: BSK_3C_MCP1: BioMAP Diversity Plus: 3C Assay for Monocyte Chemoattractant Protein-1 (MCP1) Biomarker Activity (AID 2283017). The note with it: primary human endothelial cells (HUVEC); actives raise or lower the signal. Put shortly:
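MCP-1 was measured by ELISA 24 h after dosing in primary HUVEC 3C cultures and fitted in both directions relative to DMSO; cytotoxicity was checked by SRB total-protein staining in parallel wells.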

Read-out in experiment [10]: Monocyte Chemoattractant Protein-1 (MCP1), CCL2 (gene 6347)
The experiment can be described thus: BSK_4H_MCP1: BioMAP Diversity Plus: 4H Assay for Monocyte Chemoattractant Protein-1 (MCP1) Biomarker Activity (AID 2283018). The note with it: primary human endothelial cells (HUVEC); actives raise or lower the signal. Put shortly: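 Human umbilical vein endothelial cells (4H system) dosed with chemical; MCP-1 measured by ELISA 24 h after dosing. Bidirectional curve fitting against DMSO negative control as baseline; parallel SRB total-protein staining tracks overt cytotoxicity.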

Read-out in experiment [11]: Human Leukocyte Antigen - DR isotype (HLADR), HLA-DRA (gene 3122)
The experiment is described as follows: BSK_3C_HLADR: BioMAP Diversity Plus: 3C Assay for Human Leukocyte Antigen - DR isotype (HLADR) Biomarker Activity (AID 2283019).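 For outcome: ELISA of cell-surface HLA-DR on HUVEC 24 h after dosing.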 Conditions: primary human endothelial cells (HUVEC); actives raise or lower the signal. Put shortly:
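Bidirectional fitting against DMSO was applied to the HLA-DR ELISA signal from human umbilical vein endothelial cells, 24 h post-dose. Cytotoxicity came from parallel SRB total-protein staining; 3C proliferation was counted by SRB at 48 h.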

Read-out in experiment [12]: Interleukin-8 (IL8), CXCL8 (gene 3576)
The experiment is described as follows: BSK_3C_IL8: BioMAP Diversity Plus: 3C Assay for Interleukin-8 (IL8) Biomarker Activity (AID 2283020). Conditions: primary human endothelial cells (HUVEC); actives raise or lower the signal. In a few lines:
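Primary human umbilical vein endothelial cells (3C system) were exposed to test chemical for 24 h, then IL-8 was quantified by ELISA. Responses were fitted bidirectionally against DMSO vehicle as baseline.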

Read-out in experiment [13]: Monokine induced gamma interferon (MIG), CXCL9 (gene 4283)
The experiment can be described thus: BSK_3C_MIG: BioMAP Diversity Plus: 3C Assay for Monokine induced gamma interferon (MIG) Biomarker Activity (AID 2283021). The note with it: primary human endothelial cells (HUVEC); actives raise or lower the signal. In a few lines: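 Primary human umbilical vein endothelial cells in the 3C system were exposed to chemical for 24 h, after which MIG was quantified by ELISA. Activity was fitted bidirectionally against DMSO as negative control and baseline.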

For experiment [14], the target named is human Vitamin D Receptor (VDR), VDR (gene 7421) (UniProt P11473). The experiment is described as follows: ATG_VDR_TRANS: Attagene TRANS-FACTORIAL HepG2 Assay for human Vitamin D Receptor (VDR) (AID 2283022; active = hit-call score of the fitted dose curve at least 0.9, where 1 is the maximum). Put shortly: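 Transactivation by an exogenous VDR-Gal4 chimera in transiently transfected HepG2 cells was measured as reporter transcript level 24 hours after chemical treatment. RT-PCR products were analysed by capillary electrophoresis and fitted in the positive direction relative to DMSO.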

Experiment [15] has as its target Retinoic acid receptor alpha (Homo sapiens) (UniProt P10276). The experiment is described as follows: ATG_RARa_TRANS: Attagene TRANS-FACTORIAL HepG2 Assay for human Retinoic Acid Receptor alpha (RARa) (AID 2283005; active = hit-call score of the fitted dose curve at least 0.9, where 1 is the maximum). Put shortly: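 Reporter transcripts, measured by RT-PCR with fluorescent labeling and capillary electrophoresis after 24 h dosing, reflect activity of an exogenous human RARa–GAL4 fusion in transiently transfected HepG2. Fitted for increase relative to DMSO.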

Experiment [16] concerns the target Nuclear receptor subfamily 1 group I member 2 (Homo sapiens) (UniProt O75469). The experiment can be described thus: ATG_PXR_TRANS: Attagene TRANS-FACTORIAL HepG2 Assay for human Pregnane X Receptor (PXR) (AID 2283008; active = hit-call score of the fitted dose curve at least 0.9, where 1 is the maximum). Put shortly:
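Read-out is fluorescence of labelled reporter cDNA fragments separated by capillary electrophoresis after RT-PCR and HpaI digestion. Source: HepG2 cells carrying PXR-GAL4/UAS reporter constructs, treated 24 h; activity fitted upward relative to DMSO.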

Experiment [17] concerns the target human Retinoic Acid Receptor gamma (RARg), RARG (gene 5916) (UniProt P13631). The experiment can be described thus: ATG_RARg_TRANS: Attagene TRANS-FACTORIAL HepG2 Assay for human Retinoic Acid Receptor gamma (RARg) (AID 2283009; active = hit-call score of the fitted dose curve at least 0.9, where 1 is the maximum). In a few lines:
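HepG2 cells transiently transfected with multiplexed reporter units expressing chimeric RARg-GAL4 and GAL4-UAS-driven reporters; 24 h compound exposure. Reporter mRNA quantified by RT-PCR with fluorescent labelling and capillary electrophoresis; gain-of-signal fitted relative to DMSO baseline.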

For experiment [18], the target named is human RAR-related Orphan Receptor beta (RORb), RORB (gene 6096) (UniProt Q92753). The experiment can be described thus: ATG_RORb_TRANS: Attagene TRANS-FACTORIAL HepG2 Assay for human RAR-related Orphan Receptor beta (RORb) (AID 2283010; active = hit-call score of the fitted dose curve at least 0.9, where 1 is the maximum). In a few lines:
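HepG2 cells were transiently transfected with multiplexed GAL4-UAS reporter units expressing chimeric nuclear receptor–GAL4 proteins, then dosed for 24 h. Reporter mRNA was quantified by RT-PCR with fluorescent labelling and capillary electrophoresis; gain of signal was fitted relative to DMSO.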

Experiment [19] deals with Peroxisome proliferator-activated receptor gamma (Homo sapiens) (UniProt P37231). The experiment is described as follows: ATG_PPARg_TRANS: Attagene TRANS-FACTORIAL HepG2 Assay for human Peroxisome Proliferator-activated Receptor-gamma (PPARg) (AID 2283007; active = hit-call score of the fitted dose curve at least 0.9, where 1 is the maximum). Put shortly:
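HepG2 cells transiently transfected with multiplexed GAL4-UAS reporter units and exogenous chimeric NR-Gal4 proteins; reporter mRNA quantified after 24 h compound exposure by RT-PCR, fluorescent labelling, HpaI digestion and capillary electrophoresis; gain-of-signal fitted versus DMSO baseline.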

Experiment [20] has as its target Retinoic acid receptor RXR-alpha (Homo sapiens) (UniProt P19793). The experiment can be described thus: ATG_RXRa_TRANS: Attagene TRANS-FACTORIAL HepG2 Assay for human Retinoid X Receptor alpha (RXRa) (AID 2283012; active = hit-call score of the fitted dose curve at least 0.9, where 1 is the maximum). In a few lines:
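HepG2 cells transiently transfected with multiplexed GAL4-UAS reporter units and chimeric NR-GAL4 fusions, dosed 24 h. Reporter mRNA measured by RT-PCR, FAM labelling, HpaI digestion and capillary electrophoresis; gain-of-signal fitted relative to DMSO baseline.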

human RAR-related Orphan Receptor gamma (RORg), RORC (gene 6097), sequence (P51449 whole entry, looked up, the tested form may be a part): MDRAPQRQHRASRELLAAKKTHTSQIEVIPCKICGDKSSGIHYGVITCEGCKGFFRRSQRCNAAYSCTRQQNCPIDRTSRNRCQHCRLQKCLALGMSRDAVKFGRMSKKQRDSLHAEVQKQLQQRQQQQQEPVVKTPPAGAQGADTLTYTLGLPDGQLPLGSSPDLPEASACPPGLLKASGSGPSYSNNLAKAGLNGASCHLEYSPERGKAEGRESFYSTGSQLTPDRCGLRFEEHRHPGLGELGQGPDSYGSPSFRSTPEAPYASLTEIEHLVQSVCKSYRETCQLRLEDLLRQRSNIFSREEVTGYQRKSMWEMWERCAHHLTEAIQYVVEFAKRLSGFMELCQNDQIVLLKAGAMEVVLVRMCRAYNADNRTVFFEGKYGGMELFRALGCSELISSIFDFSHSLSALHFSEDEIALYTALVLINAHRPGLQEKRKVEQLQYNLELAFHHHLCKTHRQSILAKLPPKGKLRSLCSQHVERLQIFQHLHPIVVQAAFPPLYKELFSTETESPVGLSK
human Vitamin D Receptor (VDR), VDR (gene 7421), sequence (P11473 whole entry, looked up, the tested form may be a part): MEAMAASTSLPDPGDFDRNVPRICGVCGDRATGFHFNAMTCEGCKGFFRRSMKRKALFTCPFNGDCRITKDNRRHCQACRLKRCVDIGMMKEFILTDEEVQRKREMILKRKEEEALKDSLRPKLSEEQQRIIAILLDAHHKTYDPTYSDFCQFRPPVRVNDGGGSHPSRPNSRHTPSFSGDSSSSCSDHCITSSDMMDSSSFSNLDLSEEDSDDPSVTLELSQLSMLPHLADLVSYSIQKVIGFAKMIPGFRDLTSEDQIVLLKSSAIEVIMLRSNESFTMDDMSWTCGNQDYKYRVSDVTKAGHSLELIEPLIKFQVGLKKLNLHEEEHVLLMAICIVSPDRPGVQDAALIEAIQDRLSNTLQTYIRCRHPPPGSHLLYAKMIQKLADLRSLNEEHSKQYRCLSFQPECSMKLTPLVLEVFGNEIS
human Retinoid X Receptor beta (RXRb), RXRB (gene 6257), sequence (P28702 whole entry, looked up, the tested form may be a part): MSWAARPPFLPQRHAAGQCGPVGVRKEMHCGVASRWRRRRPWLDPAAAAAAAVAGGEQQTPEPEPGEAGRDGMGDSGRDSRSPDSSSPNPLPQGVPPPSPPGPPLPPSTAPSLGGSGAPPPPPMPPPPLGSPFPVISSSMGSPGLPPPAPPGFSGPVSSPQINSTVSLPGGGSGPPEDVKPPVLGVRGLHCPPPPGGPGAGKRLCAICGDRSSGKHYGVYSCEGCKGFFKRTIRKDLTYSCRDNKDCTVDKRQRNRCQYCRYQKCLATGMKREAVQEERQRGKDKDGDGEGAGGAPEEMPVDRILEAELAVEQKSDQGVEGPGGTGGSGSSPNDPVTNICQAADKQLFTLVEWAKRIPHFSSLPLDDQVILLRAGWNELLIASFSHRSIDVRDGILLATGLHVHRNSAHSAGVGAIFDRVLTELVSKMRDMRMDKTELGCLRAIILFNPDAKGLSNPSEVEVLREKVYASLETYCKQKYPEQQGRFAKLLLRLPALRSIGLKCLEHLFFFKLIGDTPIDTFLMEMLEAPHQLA
Nuclear receptor subfamily 1 group I member 2 (Homo sapiens), sequence (O75469 whole entry, looked up, the tested form may be a part): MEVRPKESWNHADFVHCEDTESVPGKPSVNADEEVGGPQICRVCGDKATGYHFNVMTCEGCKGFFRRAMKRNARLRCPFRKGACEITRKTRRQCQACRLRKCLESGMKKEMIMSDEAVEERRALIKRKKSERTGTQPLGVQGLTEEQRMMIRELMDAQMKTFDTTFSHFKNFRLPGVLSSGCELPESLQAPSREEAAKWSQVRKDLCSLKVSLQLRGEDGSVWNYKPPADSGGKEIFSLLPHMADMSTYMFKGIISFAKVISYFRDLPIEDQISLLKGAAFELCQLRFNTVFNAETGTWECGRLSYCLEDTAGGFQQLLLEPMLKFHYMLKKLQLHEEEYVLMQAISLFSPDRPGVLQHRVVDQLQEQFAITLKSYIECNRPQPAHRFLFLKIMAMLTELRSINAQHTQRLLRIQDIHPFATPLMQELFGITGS
Peroxisome proliferator-activated receptor gamma (Homo sapiens), sequence (P37231 whole entry, looked up, the tested form may be a part): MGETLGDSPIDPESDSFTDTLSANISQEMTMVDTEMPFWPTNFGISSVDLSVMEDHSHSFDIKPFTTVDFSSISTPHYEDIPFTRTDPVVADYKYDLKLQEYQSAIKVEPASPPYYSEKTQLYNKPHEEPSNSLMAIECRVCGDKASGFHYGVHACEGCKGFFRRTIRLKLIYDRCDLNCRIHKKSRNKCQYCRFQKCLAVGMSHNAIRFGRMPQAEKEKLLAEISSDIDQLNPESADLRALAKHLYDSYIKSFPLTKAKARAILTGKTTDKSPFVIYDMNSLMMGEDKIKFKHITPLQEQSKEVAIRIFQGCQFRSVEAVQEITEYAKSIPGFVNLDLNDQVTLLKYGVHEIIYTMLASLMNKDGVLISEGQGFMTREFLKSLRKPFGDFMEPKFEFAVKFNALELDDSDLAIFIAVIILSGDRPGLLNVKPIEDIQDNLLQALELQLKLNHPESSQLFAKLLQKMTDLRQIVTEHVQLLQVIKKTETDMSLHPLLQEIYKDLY
human Retinoic Acid Receptor gamma (RARg), RARG (gene 5916), sequence (P13631 whole entry, looked up, the tested form may be a part): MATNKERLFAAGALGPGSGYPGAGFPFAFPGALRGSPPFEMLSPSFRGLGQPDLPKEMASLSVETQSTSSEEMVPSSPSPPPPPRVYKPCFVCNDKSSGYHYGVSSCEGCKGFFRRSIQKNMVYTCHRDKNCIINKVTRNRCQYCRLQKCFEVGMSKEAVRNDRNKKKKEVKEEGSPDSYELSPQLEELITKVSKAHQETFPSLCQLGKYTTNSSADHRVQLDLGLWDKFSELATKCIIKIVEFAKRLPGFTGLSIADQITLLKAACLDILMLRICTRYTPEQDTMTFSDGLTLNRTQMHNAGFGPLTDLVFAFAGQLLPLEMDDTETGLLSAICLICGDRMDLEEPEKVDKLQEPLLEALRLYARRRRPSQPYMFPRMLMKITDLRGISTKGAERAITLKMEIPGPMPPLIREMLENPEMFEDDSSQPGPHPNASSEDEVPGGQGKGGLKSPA
Retinoic acid receptor alpha (Homo sapiens), sequence (P10276 whole entry, looked up, the tested form may be a part): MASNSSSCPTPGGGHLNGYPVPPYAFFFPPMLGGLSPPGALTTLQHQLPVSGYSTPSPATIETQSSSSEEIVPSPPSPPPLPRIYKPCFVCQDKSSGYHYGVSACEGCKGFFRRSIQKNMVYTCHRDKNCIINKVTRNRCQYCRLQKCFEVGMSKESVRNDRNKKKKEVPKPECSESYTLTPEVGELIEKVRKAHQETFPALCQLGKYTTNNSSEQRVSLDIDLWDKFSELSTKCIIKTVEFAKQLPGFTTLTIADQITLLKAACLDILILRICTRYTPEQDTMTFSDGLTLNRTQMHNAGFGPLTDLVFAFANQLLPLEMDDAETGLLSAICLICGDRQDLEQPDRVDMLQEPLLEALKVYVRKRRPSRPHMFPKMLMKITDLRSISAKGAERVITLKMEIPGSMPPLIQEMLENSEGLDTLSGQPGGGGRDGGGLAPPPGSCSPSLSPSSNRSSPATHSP
human Thyroid Receptor alpha (THRa1), THRA (gene 7067), sequence (P10827 whole entry, looked up, the tested form may be a part): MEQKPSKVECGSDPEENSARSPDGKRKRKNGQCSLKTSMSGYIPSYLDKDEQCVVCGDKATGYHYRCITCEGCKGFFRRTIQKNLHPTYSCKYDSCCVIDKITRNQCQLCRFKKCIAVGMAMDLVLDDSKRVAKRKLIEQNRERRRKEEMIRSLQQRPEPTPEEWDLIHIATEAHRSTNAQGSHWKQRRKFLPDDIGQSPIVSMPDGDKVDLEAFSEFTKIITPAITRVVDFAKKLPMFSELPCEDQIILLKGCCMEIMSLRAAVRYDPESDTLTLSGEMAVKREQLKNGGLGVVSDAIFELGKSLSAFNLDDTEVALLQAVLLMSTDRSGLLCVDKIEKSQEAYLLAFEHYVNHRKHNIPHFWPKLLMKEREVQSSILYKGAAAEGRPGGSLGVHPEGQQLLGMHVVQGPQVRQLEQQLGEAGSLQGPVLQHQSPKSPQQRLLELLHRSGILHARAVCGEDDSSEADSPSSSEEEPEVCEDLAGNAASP
human RAR-related Orphan Receptor beta (RORb), RORB (gene 6096), sequence (Q92753 whole entry, looked up, the tested form may be a part): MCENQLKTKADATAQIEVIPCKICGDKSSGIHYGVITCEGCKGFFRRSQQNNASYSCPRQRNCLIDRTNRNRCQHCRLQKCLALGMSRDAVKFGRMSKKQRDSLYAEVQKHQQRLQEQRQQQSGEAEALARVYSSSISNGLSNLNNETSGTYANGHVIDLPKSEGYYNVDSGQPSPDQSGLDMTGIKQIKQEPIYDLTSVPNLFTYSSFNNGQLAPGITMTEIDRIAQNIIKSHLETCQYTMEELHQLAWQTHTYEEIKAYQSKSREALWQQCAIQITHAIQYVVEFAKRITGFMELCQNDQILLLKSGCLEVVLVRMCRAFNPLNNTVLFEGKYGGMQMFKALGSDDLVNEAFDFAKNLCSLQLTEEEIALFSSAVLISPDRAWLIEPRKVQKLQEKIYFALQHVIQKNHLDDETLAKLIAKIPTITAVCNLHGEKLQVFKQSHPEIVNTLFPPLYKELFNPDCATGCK
E-selectin (Homo sapiens), sequence (P16581 whole entry, looked up): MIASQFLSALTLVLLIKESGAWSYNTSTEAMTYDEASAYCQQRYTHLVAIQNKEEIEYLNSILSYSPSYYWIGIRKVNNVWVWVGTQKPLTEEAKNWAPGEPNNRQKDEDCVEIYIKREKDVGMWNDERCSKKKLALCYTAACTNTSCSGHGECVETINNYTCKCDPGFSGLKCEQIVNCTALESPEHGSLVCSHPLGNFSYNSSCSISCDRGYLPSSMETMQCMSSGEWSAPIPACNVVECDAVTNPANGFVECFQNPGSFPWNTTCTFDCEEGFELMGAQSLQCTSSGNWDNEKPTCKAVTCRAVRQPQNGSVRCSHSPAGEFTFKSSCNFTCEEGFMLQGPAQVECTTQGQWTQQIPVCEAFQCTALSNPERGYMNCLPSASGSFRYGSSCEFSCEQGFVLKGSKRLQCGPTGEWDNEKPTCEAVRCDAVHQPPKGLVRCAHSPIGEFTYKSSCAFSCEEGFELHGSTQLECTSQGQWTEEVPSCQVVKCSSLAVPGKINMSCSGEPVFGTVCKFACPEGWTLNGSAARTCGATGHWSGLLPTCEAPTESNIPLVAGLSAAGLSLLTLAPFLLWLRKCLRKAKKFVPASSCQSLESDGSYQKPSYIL

Take `Clc1cccc(Cl)c1`: the outcome in experiment [1], in experiment [2], in experiment [3], in experiment [4], in experiment [5] and in experiment [6] was inactive. Besides, the outcome in experiment [7], in experiment [8], in [9], in [10], in [11] and in [12] was inactive. Moreover, the result in experiment [13] and in experiment [14] was inactive.
Take `C[C@]12CC[C@@H](O)C[C@@H]1CC[C@@H]1[C@@H]2CC[C@]2(C)C(=O)CC[C@@H]12`: the result in experiment [1], in experiment [2], in [15], in [3], in experiment [16] and in experiment [17] was inactive. The compound was classed as inactive in [18], in [4], in experiment [5], in experiment [7], in experiment [8] and in experiment [9]. Moreover, the outcome in experiment [10], in experiment [11], in experiment [13] and in experiment [14] was inactive.
Turning to `CCCCOC(=O)COC(=O)c1ccccc1C(=O)OCCCC`, the outcome in [1], in experiment [3], in experiment [4], in [6], in experiment [7] and in [8] was inactive. Also, the result in [10], in [11] and in experiment [13] was inactive. Moreover, the results for the AC50 in experiment [3], in [19] and in experiment [16] were 26.1 µM (active), 51.4 µM (active) and 27.4 µM (active), respectively.
`CC(C=O)Cc1ccc2c(c1)OCO2` (stereo not given): the outcome in [1], in [15], in experiment [3], in [19], in [17] and in experiment [4] was inactive. The compound was called inactive in experiment [20], in experiment [5], in [6], in [7], in experiment [8] and in [10]. The result in [11], in [12], in [13] and in experiment [14] was inactive. Besides, the AC50 (as a rule, the midpoint of the concentration-response curve, whichever way the signal moves) in [16] was 21.5 µM (active).
For `CCOP(=O)(OCC)SCCSCC`, the outcome in [1], in experiment [15], in experiment [3], in experiment [19], in experiment [16] and in experiment [17] was inactive. The call in [18], in experiment [4], in experiment [5], in [6], in experiment [7] and in experiment [8] was inactive. Moreover, the outcome in experiment [10], in experiment [11] and in experiment [13] was inactive.
Regarding `c1ccc2sc(SNC3CCCCC3)nc2c1`, the outcome in experiment [1], in experiment [3], in experiment [18], in experiment [4], in [5] and in [6] was inactive. In addition, the result in experiment [7], in experiment [8], in experiment [9], in [10], in experiment [12] and in experiment [13] was inactive. Further, in [14], the compound was called inactive. Moreover, the values for the AC50 in experiment [19], in experiment [16] and in [11] were 6.77 µM (active), 20.2 µM (active) and 29.3 µM (active), respectively.
`CCOC(=O)CC(=O)CCl`: the outcome in experiment [1], in experiment [16], in [18], in experiment [4], in experiment [20] and in experiment [5] was inactive. The result in experiment [10], in experiment [13] and in [14] was inactive. For the same compound, the AC50 in [3] was 20 µM (active); in [19], 22 µM (active); in [6] it was 100 µM (active); in experiment [7], 20 µM (active); in [8], 20 µM (active); in experiment [11], 28.1 µM (active).
